Bioassay records from PubChem.
Only some compounds are listed: those with a hit (about 2.6% of all), similar ones and a draw of the others.
Casp1 inh: allosteric or competitive inhibitors of human caspase-1; Caspase-1 enzyme, Ac-WEHD-AFC fluorogenic rate; Potency, µM (series often up to 57.5 µM), for inactives: at the top dose activity change, negative = inhibition, hits mostly inhibitors; 0.03% of 75,000 active; AID 900;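 also: plate controls were vehicle for no effect and no substrate for full effect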
Target sequence (P29466 120-297 limits assumed): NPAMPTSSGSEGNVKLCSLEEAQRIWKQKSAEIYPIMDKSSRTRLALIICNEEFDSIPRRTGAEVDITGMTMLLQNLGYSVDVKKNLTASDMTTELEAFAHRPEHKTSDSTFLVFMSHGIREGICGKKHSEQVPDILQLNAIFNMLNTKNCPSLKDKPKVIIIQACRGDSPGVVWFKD
Target sequence (P29466 317-404 limits assumed): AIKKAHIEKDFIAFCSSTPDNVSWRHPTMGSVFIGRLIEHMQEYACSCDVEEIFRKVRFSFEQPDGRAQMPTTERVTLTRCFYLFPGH
TSHR ag: activates the human thyroid stimulating hormone receptor; HEK293-CNG-TSHR cells (CNG channel as cAMP sensor), membrane potential dye, cAMP; Potency, µM (series often up to 57.1 µM), for inactives: top-dose activation, usual class: activators; 0.48% of 73,000 active; P16473; active = well fitted activation curve with a large enough effect in the main read-out, with a control signal flat, not every such curve was filed as active; inconclusive = small, poorly fitted or top-dose-only effect, or a change in a side signal; inactive = no such curve, though single readings can be large or run the other way; % of control where 0% means no effect;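 also: the control signal comes from parental cells without the receptor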
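HEK 293 cells stably expressing TSHR and a modified CNG channel, with CNG-only parental cells as counterscreen, were preloaded 60 min at room temperature with membrane potential dye containing 100 uM RO 20-1724. Compound exposure was 30 min, and depolarization was read as fluorescence at 590 nm.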
HEK293 cAMP ctrl: counter-screen for TSHR agonists: cAMP increase in parental HEK293. Potency, µM (titrated, usually from 57.1 µM), inactives show at the top dose activation, usual class: activators. AID 938. 2.5% of 73,000 active. parental HEK293 CNG cAMP sensor, membrane potential fluorescence; also: % of control where 0% means no effect; nearly all actives have a fitted effect of over 55% in size
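Parental HEK 293 cells stably expressing a cAMP-gated CNG channel were loaded with membrane potential dye containing 100 uM RO 20-1724 for 60 min. Compound added for 30 min; depolarization read as fluorescence intensity at 590 nm.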
Caspase-7 inhib: blocks human caspase-7 allosterically or competitively. P55210. Potency, µM (titrated, usually from 57.5 µM), without a hit: at the highest dose activity change, negative = inhibition, most hits filed as inhibitors. 0.02% of 75,000 active. AID 889. recombinant caspase-7, Ac-DEVD-AFC fluorescence rate; active = well fitted inhibition curve with a large enough effect in the main read-out, with a control signal flat, not every such curve was filed as active; inconclusive = small, poorly fitted or top-dose-only effect, or a change in a side signal; also: % of control where 0% means no effect
Target sequence (P55210 24-198 limits assumed): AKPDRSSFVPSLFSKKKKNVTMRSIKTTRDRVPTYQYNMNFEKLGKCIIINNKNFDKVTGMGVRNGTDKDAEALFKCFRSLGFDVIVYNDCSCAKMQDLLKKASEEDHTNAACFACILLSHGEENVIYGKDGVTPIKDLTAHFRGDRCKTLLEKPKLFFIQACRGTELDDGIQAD
Target sequence (P55210 207-303 limits assumed): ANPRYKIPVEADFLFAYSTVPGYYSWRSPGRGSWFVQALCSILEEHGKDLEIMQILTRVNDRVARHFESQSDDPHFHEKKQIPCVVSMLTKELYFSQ
Active calls of the source: *; [ ] = another dose, or the depositor's remark. Unless noted, calls follow the shape of the dose curve; as a rule, active = well fitted curve in the direction sought with a large enough effect; inconclusive = small, poorly fitted or top-dose-only effect, or another doubt; inactive = no such curve, though single readings can be large; an effect the other way counts as inactive or inconclusive. Potency is read from the fitted curve at half-maximal effect.

For O=C(NCCCN1CCCCCC1)[C@@H](c1ccccc1)C1CCCCC1 the results were Casp1 inh 3%, TSHR ag inconclusive, HEK293 cAMP ctrl 16µM* and Caspase-7 inhib 1%.
`Cc1c(C(=O)Nc2ccc3c(c2)OCO3)sc2nc(-c3ccccc3)cn12` gave Casp1 inh -3%, TSHR ag inconclusive, HEK293 cAMP ctrl inconclusive and Caspase-7 inhib 0%.
Screening Cc1ccc(S(=O)(=O)N[C@H]2COC(=O)[C@H](C)COC(=O)[C@H](C)NC(=O)C/C=C\[C@H]2C)cc1 returned Casp1 inh 0%[11.5 µM], TSHR ag 3%[11.4 µM], HEK293 cAMP ctrl -2%[11.4 µM] and Caspase-7 inhib -2%[11.5 µM].
For CCCCC(=O)N(c1ccc(OCC)cc1)C1C=CS(=O)(=O)C1 (stereo not given) the results were Casp1 inh 2%, TSHR ag -1%[11.4 µM], HEK293 cAMP ctrl 2% and Caspase-7 inhib 1%.
O=C(Nc1ccccc1)NC1(C(=O)NCc2ccc3c(c2)OCO3)CCCCC1 was read as Casp1 inh -4%, TSHR ag 17%, HEK293 cAMP ctrl 6% and Caspase-7 inhib -1%.
For CCOC(=O)C1=C(C)OC(N)=C(C#N)C1c1ccsc1 (stereo not given) the results were Casp1 inh -2%, TSHR ag inconclusive, HEK293 cAMP ctrl 20µM* and Caspase-7 inhib -3%.
Screening O=C(CSc1nc2c(c(C(F)(F)F)n1)CCc1ccccc1-2)NCc1ccco1 returned Casp1 inh -3%, TSHR ag inconclusive, HEK293 cAMP ctrl 25µM* and Caspase-7 inhib -2%.
Cc1ccc(CN(Cc2cc3cc(C)ccc3[nH]c2=O)C(=O)N2CCOCC2)cc1 was read as Casp1 inh 0%, TSHR ag 16%, HEK293 cAMP ctrl 17% and Caspase-7 inhib -7%.
COC(=O)[C@@]1(Cc2ccc(F)cc2)[C@H]2c3cc(C(=O)N(C)C)n(Cc4ccc(C)o4)c3C[C@H]2CN1C(=O)c1ccccc1 was read as Casp1 inh -4%, TSHR ag inconclusive, HEK293 cAMP ctrl 3.2µM* and Caspase-7 inhib -4%.
CC1=C(C(=O)OCc2ccccc2)C(c2ccc(C3CCCCC3)cc2)NC(=O)N1CCCCCC(=O)O (stereo not given) was read as Casp1 inh -7%, TSHR ag inconclusive, HEK293 cAMP ctrl 32µM* and Caspase-7 inhib -19%.
Screening O=C(CSc1nc2ccccc2c(=O)n1Cc1ccco1)NCc1ccco1 returned Casp1 inh -2%, TSHR ag 14%, HEK293 cAMP ctrl 27% and Caspase-7 inhib -4%.
`CC1=C(C(=O)O)N2C(=O)[C@@H](NC(=O)[C@@H](N)C3=CCC=CC3)[C@@H]2SC1` gave Casp1 inh 1%, TSHR ag 6%, HEK293 cAMP ctrl 0% and Caspase-7 inhib -7%.
`CC(CCc1ccccc1)NC(=O)c1cc2sccc2n1C` (stereo not given) gave Casp1 inh -2%, TSHR ag 25µM*, HEK293 cAMP ctrl 41% and Caspase-7 inhib -3%.
`O=C(NCc1ccccc1)NC1(C(=O)Nc2ccc3c(c2)OCCO3)CCCCC1` gave Casp1 inh -6%, TSHR ag 2µM*, HEK293 cAMP ctrl 15% and Caspase-7 inhib -2%.
For CC1CCCCN1C(=O)Cn1c(=O)n(C2CCCCC2)c(=O)c2ccccc21 (stereo not given) the results were Casp1 inh 0%, TSHR ag 16µM*, HEK293 cAMP ctrl 26% and Caspase-7 inhib -1%.
Screening COc1ccc(Oc2ncc3ncc(=O)n(Cc4cccs4)c3n2)cc1 returned Casp1 inh -3%, TSHR ag inconclusive, HEK293 cAMP ctrl inconclusive and Caspase-7 inhib -2%.
For COc1ccc2c(c1)Cc1sc(NC(=O)c3cccs3)nc1-2 the results were Casp1 inh 32µM*, TSHR ag 8%, HEK293 cAMP ctrl -22% and Caspase-7 inhib inconclusive.
For O=C(Cn1c(CN2CCCCC2)nc2ccccc2c1=O)NC1CCCCC1 the results were Casp1 inh 2%, TSHR ag inconclusive, HEK293 cAMP ctrl inconclusive and Caspase-7 inhib 1%.
Cc1cccc(NC(=O)c2sc3nc(-c4ccccc4)cn3c2C)n1 was read as TSHR ag inconclusive, HEK293 cAMP ctrl 25µM* and Caspase-7 inhib inconclusive.
For COc1ccc(OC)c(C(c2nnnn2CCC(C)C)N2CCN(C(=O)c3ccco3)CC2)c1 (stereo not given) the results were Casp1 inh -1%, TSHR ag inconclusive, HEK293 cAMP ctrl 16µM* and Caspase-7 inhib -3%.
Screening Nc1ccccc1CCCC(=O)O returned Casp1 inh -2%[11.5 µM], TSHR ag 1%[11.4 µM], HEK293 cAMP ctrl -1%[11.4 µM] and Caspase-7 inhib 1%[11.5 µM].
`CN(C)C(=O)c1ccc(-c2nc(Nc3ccc(F)cc3)c3ccccc3n2)cc1` gave Casp1 inh -3%, TSHR ag 32µM*, HEK293 cAMP ctrl 16% and Caspase-7 inhib -1%.
CC1=C(C(=O)OCc2ccccc2)C(c2ccc(Cl)cc2)NC(=O)N1CCCCCC(=O)O (stereo not given) was read as Casp1 inh -3%, TSHR ag inconclusive, HEK293 cAMP ctrl inconclusive and Caspase-7 inhib -2%.
`Cc1sc2ncnc(NCc3ccco3)c2c1C` gave Casp1 inh -5%, TSHR ag inconclusive, HEK293 cAMP ctrl inconclusive and Caspase-7 inhib -18%.
`CCCn1c(SCc2ccc(Cl)cc2)nc2c1c(=O)[nH]c(=O)n2C` gave Casp1 inh 0%, TSHR ag inconclusive, HEK293 cAMP ctrl inconclusive and Caspase-7 inhib 0%.
Screening COCCn1c(SCc2csc(-c3ccccc3)n2)nc2ccccc21 returned Casp1 inh -2%, TSHR ag inconclusive, HEK293 cAMP ctrl 32µM* and Caspase-7 inhib -3%.
`Cc1ccc2cc(CN(Cc3ccco3)C(=O)NCc3ccccc3)c(=O)[nH]c2c1C` gave Casp1 inh -1%, TSHR ag inconclusive, HEK293 cAMP ctrl inconclusive and Caspase-7 inhib -9%.
For C[C@]1(C(=O)NCc2cc(F)cc(C(F)(F)F)c2)C=C[C@@H](Cc2ccccc2)N1C(=O)c1ccccc1 the results were Casp1 inh -2%, TSHR ag inconclusive, HEK293 cAMP ctrl 16µM* and Caspase-7 inhib -5%.
Screening Cc1nnc(N(Cc2ccco2)C(=O)c2cccc(C#N)c2)s1 returned Casp1 inh 1%, TSHR ag 6%, HEK293 cAMP ctrl 29% and Caspase-7 inhib 0%.
`O=C(NCC(c1ccc(F)cc1)N1CCOCC1)c1ccc(Br)o1` (stereo not given) gave Casp1 inh -4%, TSHR ag inconclusive, HEK293 cAMP ctrl 25µM* and Caspase-7 inhib 0%.
For COC(=O)c1cc2sccc2n1CC(=O)Nc1ccc(OC)c(OC)c1OC the results were Casp1 inh 0%, TSHR ag 3%[11.4 µM], HEK293 cAMP ctrl 2% and Caspase-7 inhib 1%.
Screening N#Cc1nc(COc2ccc(F)cc2)oc1N1CCN(Cc2ccccc2)CC1 returned Casp1 inh 0%, TSHR ag inconclusive, HEK293 cAMP ctrl 6.3µM* and Caspase-7 inhib -2%.
For O=C(Nc1cnccn1)c1cccc(C(F)(F)F)c1 the results were Casp1 inh inconclusive, TSHR ag inconclusive, HEK293 cAMP ctrl 20µM* and Caspase-7 inhib -29%.
Screening CC1=CC(=O)C2=C(C)CC[C@@H]3[C@@H](OC(=O)[C@H]3C)[C@H]12 returned Casp1 inh -4%[25.7 µM], TSHR ag 10%[25.6 µM], HEK293 cAMP ctrl 3%[25.6 µM] and Caspase-7 inhib 2%[25.7 µM].
